Screening data as filed in PubChem.
Hits are enriched below; roughly 8.2% of the tested compounds scored in any of these assays.
ELG1 repair inh – blocks ELG1-dependent DNA repair in HEK293T cells. HEK293T ELG1-luciferase reporter, luminescence, 16 h; DNA damage induced by 5-fluorouridine. Potency, µM (series often up to 46.1 µM), without a hit: at the highest dose activity change, negative = inhibition, actives largely listed as inhibitors. 330,000 tested, 2.3% active. AID 504467; further: on the % scale 0 is the no-effect control and ±100 the full control effect; nearly all actives have a fitted effect of over 55% in size
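HEK293T cells expressing luciferase-tagged ELG1 (2,000/well) received 5-Fluorouridine plus compound or DMSO for 16 hr at 37 °C. Luciferase was read by ONE-Glo luminescence after 30 min at room temperature.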
KB-3-1 tox – KB-3-1 parental cell cytotoxicity; KB-3-1 viability, CellTiter-Glo ATP luminescence, 72 h; Potency, µM (series often up to 46.1 µM), most hits filed as cytotoxic; 400,000 tested, 1.4% active; AID 1347075; further: on the % scale 0 is the no-effect control and ±100 the full control effect; nearly all actives have a fitted effect of over 60% in size
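Here the drug-naive KB-3-1 line serves as comparator for MDR sub-line selectivity; cells received compound titrations, 72 h at 37 °C, then CellTiter-Glo readout.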
SW480 rereplic – induces DNA re-replication in SW480 colon adenocarcinoma cells; Potency, µM (series often up to 46.1 µM), inactives show at the highest dose re-replication activation, usual class: activators; SW480 DNA re-replication, Hoechst DNA content imaging, 48 h; 340,000 tested, 1.8% active; further: % of control where 0% means no effect; nearly all actives have a fitted effect of over 55% in size
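Compounds, transferred as 23 nL by pin tool, were incubated with cells for 48 hr; DNA content per nucleus was then quantified by Hoechst staining and fluorescence plate imaging.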
KB-V1 MDR tox – kills drug-selected multidrug resistant KB-V1 cells; KB-V1 MDR cells viability, CellTiter-Glo, 72 h; Potency, µM (highest dose often 46.1 µM), hits mostly cytotoxic; 400,000 tested, 3.4% active; AID 1347076; further: on the % scale 0 is the no-effect control and ±100 the full control effect; nearly all actives have a fitted effect of over 60% in size
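Readout: CellTiter-Glo luminescence, 10 min after addition. Cells: KB-V1 MDR subline, 72 h at 37 degrees C with compound. Analysis: corrected, normalized data fitted to concentration-effect curves.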
MCF10A rereplic – DNA re-replication induction in MCF 10a cells; 350,000 tested, 2.9% active; Potency, µM (series often up to 46.1 µM), without a hit: at the highest dose activity, positive = re-replication, usual class: activators; MCF 10A DNA re-replication, Hoechst nuclear intensity, 48 h; AID 624296; further: % of control where 0% means no effect; nearly all actives have a fitted effect of over 50% in size
Active calls of the source: *; i = inactive; ? = inconclusive; nt = not tested or not shown; ! = not active in a repeat; [ ] = another dose, or the depositor's remark. The call rests on the fitted dose curve; in most records, active means well fitted curve in the direction sought with a large enough effect; inconclusive means small, poorly fitted or top-dose-only effect, or another doubt; inactive means no such curve, though single readings can be large; an effect the other way counts as inactive or inconclusive. Potency means the concentration at half of the fitted maximal effect.

SMILES	ELG1 repair inh	KB-3-1 tox	SW480 rereplic	KB-V1 MDR tox	MCF10A rereplic
O=C(Nc1cc(Cl)c(Cl)cc1Cl)c1cccnc1	7%	?	?	i	-9%
Cc1ccc2nc(-c3cccc(SC4CCCCC4)c3)c(NCc3ccccc3)n2c1	26µM*	?	?	?	18µM*
CC(C)CC1Nc2ncnc(N3CCN(c4ccccn4)CC3)c2N(Cc2ccc(Cl)cc2)C1=O (centres undefined)	-12%	?	13%	23µM*!	81%
C=CCOC(=O)C(C#N)c1nc2ccccc2nc1N1CCN(c2ccccc2OC)CC1 (centres undefined)	13µM*	i	10%	i	?
CCNC(=O)C[C@@H]1CC[C@@H]2NC[C@@H](O)COC[C@H]2O1	nt	i	nt	i	nt
CCOc1ccc(CC(=O)Nc2c(C(=O)c3ccc(C)cc3)oc3ccccc23)cc1OCC	nt	i	nt	i	nt
Cc1nnsc1NC(=O)OCc1ccc(Cl)cc1Cl	2%	i	-6%	i	0%
CS(=O)(=O)Nc1cccc(NC(=O)c2cccc3c(-c4cccnc4)coc23)c1	nt	i	nt	i	nt
CCOc1ccccc1CNC(=O)C1=C(C)C(=O)OC12CCN(C(C)=O)CC2	nt	i	nt	i	nt
CCCS(=O)(=O)NC(=O)C1(C)CCN(C(=O)c2cc(C)n(C(C)(C)C)n2)C1 (centres undefined)	nt	i	nt	i	nt
COc1ccccc1NC(=O)CSc1nnc(-c2ccccc2C)o1	nt	i	nt	i	nt
CN(C)c1ccc(/C=N/NC(=O)c2cc(-c3ccc4c(c3)OCO4)n[nH]2)cc1	27%	?	?	?	5.8µM*
CCOc1ccc(NCc2nnc(SCc3ccccc3Cl)n2-c2ccccc2)cc1	?	i	20%	21µM*	?
COc1cc2c(C#N)c(N3CCCCC3)nc(N)c2c(N)n1	?	?	-3%	8.2µM*	?
Cc1ccccc1Nc1c(-c2ccccn2)nc2ccccn12	-9%	?	19%	?	?
COc1ccc(NC(=O)Cc2coc3cc(C)cc(C)c23)c(OC)c1	nt	i	nt	i	nt
O=[N+]([O-])c1cc(C(F)(F)F)ccc1NCCOc1ccccc1	?	i	18%	i	-4%
Cc1cccc(N2C(=O)CSC23C(=O)N(Cc2cccc(F)c2)c2ccccc23)c1 (centres undefined)	nt	?	nt	15µM*	nt
CCOC(=O)C1(Cc2cccc(OC)c2)CCCN(C(=O)CSC)C1 (centres undefined)	nt	i	?	?	-32%
CC(C)C[C@H]1CN(CCCC[C@@H]2CNC(=O)C(=O)N2Cc2ccccc2)C(=O)C(=O)N1CCc1ccc(O)cc1	nt	i	nt	?	nt
COc1ccc(-c2csc3nc(-c4ccc(Cl)cc4)oc(=O)c23)cc1	nt	i	nt	?	nt
O=C(c1ccc(F)cc1F)N1CCN(S(=O)(=O)c2ccc3c(c2)OCCO3)CC1	?	?	4%	16µM*	5%
Cc1ccc(C(=O)N2N=C(c3ccc(Br)cc3)CC2c2ccccc2O)cc1 (centres undefined)	?	?	10%	?	18µM*
COc1cc(CNC2CCCCCCC2)cc(Br)c1OCC#N	?	i	?	23µM*	?
Cc1cc(OCC(=O)N2CCN(c3ccccc3)CC2)c2c(C)c(C)c(=O)oc2c1	?	i	-13%	i	6%
SMILES	ELG1 repair inh	KB-3-1 tox	SW480 rereplic	KB-V1 MDR tox	MCF10A rereplic
O=C(NC1CCCCC1)C1CCCN(S(=O)(=O)c2ccc(F)cc2)C1 (centres undefined)	-12%	i	-2%	?	13%
Fc1ccc(-c2nc3ccc(Br)cn3c2Cc2ccccc2)cc1	nt	21µM*	nt	i	nt
CCOC(=O)c1cnc2c(ccc3ccccc32)c1Nc1ccc(OC)c(OC)c1	nt	7.3µM*	nt	?	nt
Cc1ccccc1C(=O)N1CCN(c2ccc(NC(=S)NC(=O)c3cccs3)cc2)CC1	21µM*	?	?	i	28%
CCn1c(SCC(=O)N2CCCC2)nc2ccccc2c1=O	0%	i	-1%	6.5µM*	-1%
COc1ccc(C(C)NC(=O)c2ccc([N+](=O)[O-])cc2)cc1OC (centres undefined)	-24%	i	-40%	21µM*	8%
Cc1ccccc1N1CCN(c2ncnc3scc(-c4cccs4)c23)CC1	-26%	?	21%	?	?
Cc1ccc(S(=O)(=O)c2nc(-c3ccc(F)cc3)oc2SCC(=O)NCC2CCCO2)cc1 (centres undefined)	1%	i	0%	1.8µM*	?
O=C(COc1ccccc1)Nc1ccc(S(=O)(=O)N2CCCC2)cc1	-12%	i	-2%	i	4%
O=C(CN1C(=O)C2(OCCO2)c2ccccc21)c1ccc(Cl)cc1	-3%	i	0%	21µM*	13%
O=C(C1=C[C@@H](c2ccccc2)C[C@@H](OCCCCO)O1)N1CCN(Cc2ccc3c(c2)OCO3)CC1	-28%	i	-5%	i	10%
Cc1cccc(C)c1OCC(=O)Nc1cccc(-c2nnc(-c3ccccc3)o2)c1	?	?	2%	?	?
CN(Cc1ccccc1)c1nc2c(c(=O)[nH]c(=O)n2C)n1Cc1ccccc1	17%	i	-12%	9.2µM*	?
O=C(CN1CCN(S(=O)(=O)c2ccccc2)CC1)Nc1ccc([N+](=O)[O-])cc1	21µM*	i	14%	i	-4%
CCc1cccc2c(C(=O)COC(=O)/C=C/c3ccc(O)c(OC)c3)c[nH]c12	21µM*	i	22%	i	-52%
O=C(Nc1ccc(Cl)c(C(F)(F)F)c1)C1Cc2c(-c3ccc4c(c3)OCO4)ccnc2O1 (centres undefined)	nt	i	nt	i	nt
COc1ccc(C(=O)Nc2ccc(-c3nc4ccccc4[nH]3)cc2)cc1OC	nt	i	nt	?	nt
